Measured values: PubChem BioAssay (Tox21)
Records with an inconclusive call do not appear. The source made the active and inactive calls. Unless noted, calls come from the whole dose curve; as a rule, active = well fitted curve in the direction sought with a large enough effect in the repeat runs; inconclusive = weak or mixed curves; inactive = no such curve, though single readings can be large; an effect the other way counts as inactive or inconclusive.

Columns and labels:
[1] = qHTS assay for small molecule agonists of the p53 signaling pathway (AID 651631; calls by dose curve; note: nearly all actives have a fitted effect of over 15% in size; note: potency is the fitted concentration of half-maximal effect)
Procedure, shortened: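 Agonist mode screen using a stably integrated beta-lactamase gene under p53 response elements in HCT-116 cells. Compound exposure lasts 16 h at 37 °C; fluorescence intensity is measured following 2 h FRET substrate loading.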

[2] = qHTS assay for small molecule agonists of the p53 signaling pathway - cell viability (AID 651633; calls by dose curve;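 note: p53RE-bla HCT reporter cells with a stable beta-lactamase p53 reporter; series mostly up to about 83 µM; nearly all actives have a fitted effect of over 30% in size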)
Procedure, shortened: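 p53RE-bla cells, seeded at 4,000 per well and rested 5 h at 37 C/5% CO2, received compounds in DMSO for 16 h at 37 C. CellTiter-Glo was then added, and luminescence was read after 30 min at room temperature to gauge cytotoxicity.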

[3] = qHTS assay for small molecules that induce genotoxicity in human embryonic kidney cells expressing luciferase-tagged ATAD5 - cell viability (AID 651634; calls by dose curve; note: nearly all actives have a fitted effect of over 25% in size)
Procedure, shortened: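 Fluorescence from CellTiter-Fluor, reporting protease activity within live cells, served as the viability read-out. HEK293T cells carrying luciferase-tagged ATAD5 had been treated with compound for 15.5 hr at 37C.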

[4] = qHTS assay for small molecule disruptors of the mitochondrial membrane potential - cell viability (AID 720634; calls by dose curve;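 note: human HepG2 liver cancer cells; series mostly up to about 83 µM; nearly all actives have a fitted effect of over 20% in size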)
Procedure, shortened: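 Cells: HepG2, 2,000/well, attached overnight. Compound 1 hr, 37 C/5% CO2. +m-MPI dye, +CellTiter-Glo 30 min RT. Readout: luminescence (ATP).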

[5] = qHTS assay for small molecule disruptors of the mitochondrial membrane potential (AID 720635)
Procedure, shortened: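 HepG2 cells (2,000/well) attached overnight at 37C, then took compound for 1 hr at 37C, 5% CO2. Mito-MPS dye was added for 30 min; fluorescence was read at 490/535 nm (monomers) and 540/590 nm (aggregates).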

[6] = qHTS assay to test for compound auto fluorescence at 590 nm (red) in HepG2 cells (AID 720674)
Procedure, shortened: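 Rose Bengal sodium served as the red fluorophore standard. HepG2 monolayers (overnight attachment, MEM with 10% FBS) were exposed to test compounds for 1 hr at 37 C and read at Ex 540/Em 590 nm.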

[7] = qHTS assay to test for compound auto fluorescence at 535 nm (green) in HepG2 cells (AID 720675)
[8] = qHTS assay to test for compound auto fluorescence at 460 nm (blue) in HEK293 cells (AID 720678)
Procedure, shortened: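 Blue-channel (Ex/Em 405/460 nm) intensity measured in HEK293 cultures after overnight compound exposure at 37C; signal expressed relative to triamterene. Cells plated 2,000 per well in 10% dialyzed FBS medium and allowed 4-5 hr to attach.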

[9] = qHTS assay to test for compound auto fluorescence at 590 nm (red) in HEK293 cells (AID 720679)
Procedure, shortened: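 Red-channel autofluorescence (Ex/Em 540/590 nm; Rose Bengal sodium reference) was measured after overnight 37C, 5% CO2 exposure of attached HEK293 cells, 2,000 per well in medium with 10% dialyzed FBS.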

[10] = qHTS assay to test for compound auto fluorescence at 535 nm (green) in HEK293 cells (AID 720680)
[11] = qHTS assay to test for compound auto fluorescence at 460 nm (blue) in HEK293 cell free culture (AID 720681)
Procedure, shortened: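 Test compounds were pinned into cell-free culture medium (DMEM with 10% FBS) and fluorescence was read directly at Ex/Em 405/460 nm. Signals were expressed as fluorescence equivalents of triamterene, with DMSO vehicle as control.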

[12] = qHTS assay to test for compound auto fluorescence at 535 nm (green) in HEK293 cell free culture (AID 720682)
Procedure, shortened: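 No cells present: wells hold DMEM supplemented with 10% FBS, into which compound or vehicle is pinned. Green emission is then recorded (485 nm excitation, 535 nm emission) and scaled to fluorescein.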

[13] = qHTS assay to test for compound auto fluorescence at 590 nm (red) in HEK293 cell free culture (AID 720683)
Procedure, shortened: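 Tox21 10K library compounds were pinned into cell-free DMEM with 10% FBS and fluorescence was read at excitation 540 nm. Activity is expressed as Rose Bengal sodium equivalency.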

[14] = qHTS assay to test for compound auto fluorescence at 590 nm (red) in HepG2 cell free culture (AID 720684)
Procedure, shortened: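 Red fluorescence (540 nm excitation, 590 nm emission) was measured after compound transfer into cell-free MEM supplemented with 10% FBS. Values are equivalencies against Rose Bengal sodium.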

[15] = qHTS assay to test for compound auto fluorescence at 460 nm (blue) in HepG2 cell free culture (AID 720685)
Procedure, shortened: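 Compound (23 nL) or DMSO pinned into cell-free MEM with 10% FBS; blue fluorescence read at 405/460 nm excitation/emission, expressed as auto-fluorescence equivalency to triamterene.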

[16] = qHTS assay to test for compound auto fluorescence at 535 nm (green) in HepG2 cell free culture (AID 720686)
[17] = molecular target: Glucocorticoid receptor (Homo sapiens) (UniProt P04150); test: qHTS assay to identify small molecule agonists of the glucocorticoid receptor (GR) signaling pathway (AID 720691; active = well fitted activation curve with a large enough effect in the signal ratio in the repeat runs, not every such curve was filed as active; the % refers to the signal ratio; note: potency is the fitted concentration of half-maximal effect)
Procedure, shortened: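 Fluorescence intensity from LiveBLAzer B/G FRET substrate (2 h, room temperature) reports beta-lactamase expression driven by the glucocorticoid response element in GR-bla HeLa cells after 18 h compound exposure at 37 C.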

[18] = molecular target: Glucocorticoid receptor (Homo sapiens) (UniProt P04150); test: qHTS assay to identify small molecule antagonists of the glucocorticoid receptor (GR) signaling pathway (AID 720692; active = well fitted inhibition curve with a large enough effect in the signal ratio in the repeat runs, not every such curve was filed as active; the % refers to the signal ratio; note: potency is the fitted concentration of half-maximal effect)
Procedure, shortened: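 HeLa GR-bla cells; cmpd + dex 5 nM final, 18 h 37 C; LiveBLAzer B/G FRET substrate 2 h RT; fluorescence intensity read. Antagonist mode, qHTS.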

[19] = qHTS assay for small molecules that induce genotoxicity in human embryonic kidney cells expressing luciferase-tagged ATAD5 (AID 651632); note: nearly all actives have a fitted effect of over 15% in size
Procedure, shortened: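 ATAD5-luc HEK293T, 2,000 cells/well; cpd or DMSO pin-transferred; 16 hr, 37C/5% CO2; Amplite 30 min RT; luminescence.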

[20] = qHTS assay to test for compound auto fluorescence at 460 nm (blue) in HepG2 cells (AID 720687)
Procedure, shortened: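 Cells (2,000/well in MEM with 10% FBS) attached overnight at 37 C, then were exposed to compound or DMSO for 1 hr at 37 C, 5% CO2. Fluorescence read at Ex/Em 405/460 nm, expressed as triamterene-equivalent signal.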
% is set by controls: 0 for no effect and ±100 for the full control effect.

Sequence of Glucocorticoid receptor (Homo sapiens) (P04150 whole entry, looked up): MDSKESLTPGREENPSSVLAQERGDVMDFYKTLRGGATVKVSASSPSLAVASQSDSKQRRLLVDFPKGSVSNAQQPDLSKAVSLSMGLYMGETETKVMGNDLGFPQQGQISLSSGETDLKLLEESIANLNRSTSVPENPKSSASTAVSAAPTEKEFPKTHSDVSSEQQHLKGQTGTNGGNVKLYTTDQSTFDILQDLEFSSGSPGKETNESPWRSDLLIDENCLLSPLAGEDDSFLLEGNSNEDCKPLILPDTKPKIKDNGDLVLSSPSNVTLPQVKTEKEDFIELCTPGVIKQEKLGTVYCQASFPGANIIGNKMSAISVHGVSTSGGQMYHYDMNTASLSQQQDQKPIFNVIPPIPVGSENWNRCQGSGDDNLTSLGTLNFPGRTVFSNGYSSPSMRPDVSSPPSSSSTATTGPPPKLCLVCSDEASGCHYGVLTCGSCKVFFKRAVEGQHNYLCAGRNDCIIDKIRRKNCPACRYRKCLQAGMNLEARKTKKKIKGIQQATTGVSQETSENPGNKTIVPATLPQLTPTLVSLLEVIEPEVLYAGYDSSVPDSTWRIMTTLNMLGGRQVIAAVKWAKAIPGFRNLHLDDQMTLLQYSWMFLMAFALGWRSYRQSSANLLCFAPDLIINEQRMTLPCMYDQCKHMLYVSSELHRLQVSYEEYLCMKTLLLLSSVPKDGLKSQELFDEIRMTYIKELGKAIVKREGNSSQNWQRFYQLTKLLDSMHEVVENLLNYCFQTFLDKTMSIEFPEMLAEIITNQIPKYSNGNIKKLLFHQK

ClC(Cl)Cl
inactive: Potency [1] | Potency [2] | Potency [3] | Potency [4] | Potency [5] | outcome [6] | outcome [7] | outcome [8] | outcome [9] | outcome [10] | outcome [11] | outcome [12] | outcome [13] | outcome [14] | outcome [15] | outcome [16] | Potency [17] | Potency [18]

CC1=CC(=O)CC(C)(C)C1=O
inactive: Potency [1] | Potency [19] | Potency [2] | Potency [3] | Potency [4] | outcome [6] | outcome [7] | outcome [8] | outcome [9] | outcome [11] | outcome [12] | outcome [13] | outcome [14] | outcome [16] | outcome [20] | Potency [17] | Potency [18]

COc1ccccc1OCC(O)COC(N)=O (stereo not drawn)
inactive: Potency [1] | Potency [19] | Potency [2] | Potency [3] | Potency [5] | fluorescence, relative to Rose Bengal [6] -0.267% [at 18.6 µM] | fluorescence, % of fluorescein control [7] 0.0143% [at 18.6 µM] | fluorescence, % of triamterene [8] 0.0837% [at 18.6 µM] | fluorescence, % of fluorescent control [9] 0.0645% [at 18.6 µM] | fluorescence, % of fluorescein [10] -0.023% [at 18.6 µM] | fluorescence, % of fluorescent control [11] 0.143% [at 18.6 µM] | activity change [12] 0.0183% [at 18.6 µM] | fluorescence, % of fluorescent control [13] -0.113% [at 18.6 µM] | fluorescence, % of Rose Bengal [14] 0.679% [at 18.6 µM] | fluorescence, % of fluorescent control [15] 0.0993% [at 18.6 µM] | fluorescence, % of fluorescein control [16] -0.0199% [at 18.6 µM] | fluorescence, % of fluorescent control [20] 0.0352% [at 18.6 µM] | Potency [17]

COc1cc2c(cc1N)oc1ccccc12
inactive: Potency [1] | Potency [19] | Potency [2] | Potency [3] | outcome [6] | outcome [7] | outcome [8] | outcome [9] | outcome [10] | outcome [11] | outcome [12] | outcome [13] | outcome [14] | outcome [16] | outcome [20] | Potency [17] | Potency [18]

CC[C@H]1CC[C@H](NCc2cc3c(cc2OC)[C@H]2C[C@H]2C(=O)N3C)[C@H](c2ccccc2)N1
inactive: Potency [2] | Potency [4] | Potency [5] | outcome [6] | outcome [7] | outcome [8] | outcome [9] | outcome [10] | outcome [11] | outcome [12] | outcome [13] | outcome [14] | outcome [16] | outcome [20] | Potency [17] | Potency [18]
active: Potency [1] 6.86 µM

CCCCCCCCOC(=O)CCCCCCCCC(=O)OCCCCCCCC
inactive: Potency [1] | Potency [19] | Potency [2] | Potency [3] | Potency [4] | outcome [6] | outcome [7] | outcome [8] | outcome [9] | outcome [11] | outcome [12] | outcome [13] | outcome [14] | outcome [15] | outcome [16] | Potency [17]

Cc1ncc(CO)c(CN)c1O
inactive: Potency [1] | Potency [19] | Potency [2] | Potency [3] | Potency [4] | outcome [6] | outcome [7] | outcome [8] | outcome [9] | outcome [11] | outcome [14] | outcome [15] | outcome [16] | outcome [20]

C1CCOC1
inactive: Potency [1] | Potency [2] | outcome [6] | outcome [7] | outcome [8] | outcome [9] | outcome [11] | outcome [13] | outcome [14] | outcome [15] | outcome [16] | Potency [17]

COC(C)CCO (stereo not drawn)
inactive: Potency [1] | Potency [19] | Potency [2] | Potency [3] | outcome [6] | outcome [7] | outcome [8] | outcome [9] | outcome [10] | outcome [11] | outcome [12] | outcome [13] | outcome [14] | outcome [15] | outcome [16]

Cc1cc(NS(=O)(=O)c2ccc(N)cc2)nc(C)n1
inactive: Potency [1] | Potency [19] | Potency [2] | Potency [3] | Potency [4] | outcome [6] | outcome [7] | outcome [8] | outcome [9] | outcome [11] | outcome [13] | outcome [14] | outcome [15] | outcome [16] | outcome [20]

Cc1ccc([N+](=O)[O-])cc1Cl
inactive: Potency [1] | Potency [19] | Potency [2] | Potency [3] | Potency [4] | outcome [6] | outcome [7] | outcome [8] | outcome [9] | outcome [11] | outcome [13] | outcome [16] | outcome [20] | Potency [17]

C[C@]12CCC(=O)C=C1CC[C@@H]1[C@@H]2CC[C@@]2(C)[C@H]1CC[C@]2(O)C(=O)CO
active: Potency [17] 12 µM | Potency [18] 0.338 µM
inactive: Potency [1] | Potency [19] | Potency [2] | Potency [3] | Potency [4] | outcome [6] | outcome [7] | outcome [8] | outcome [9] | outcome [11] | outcome [12] | outcome [13] | outcome [14] | outcome [15] | outcome [16] | outcome [20]

CC(C)NC[C@@H](O)COc1cccc2ccccc12
inactive: Potency [1] | Potency [2] | Potency [3] | Potency [4] | outcome [6] | outcome [7] | outcome [8] | outcome [9] | outcome [10] | outcome [11] | outcome [12] | outcome [13] | outcome [14] | outcome [15] | outcome [16] | outcome [20]

CCCCOc1cc(C(=O)NCCN(CC)CC)c2ccccc2n1
inactive: Potency [1] | Potency [19] | Potency [2] | Potency [3] | Potency [4] | fluorescence, relative to Rose Bengal [6] -0.403% [at 18.6 µM] | fluorescence, % of fluorescein control [7] 0.0079% [at 18.6 µM] | fluorescence, % of triamterene [8] -0.0164% [at 18.6 µM] | fluorescence, % of fluorescent control [9] -0.209% [at 18.6 µM] | fluorescence, % of fluorescent control [11] 0.0819% [at 18.6 µM] | activity change [12] -0.0175% [at 18.6 µM] | fluorescence, % of Rose Bengal [14] 0.52% [at 18.6 µM] | fluorescence, % of fluorescent control [15] 0.0544% [at 18.6 µM] | fluorescence, % of fluorescein control [16] -0.0334% [at 18.6 µM] | fluorescence, % of fluorescent control [20] -0.0681% [at 18.6 µM] | Potency [17]
